Measured values as given in ChEMBL document CHEMBL1961873, “Compounds: GSK PKIS; Assays: Nanosyn kinase panel” (2012).

Biological target: Casein kinase I isoform gamma-3 (Homo sapiens) (UniProt Q9Y6M4)
Details: at 0.1 µM

Chain of Casein kinase I isoform gamma-3 (Homo sapiens) (Q9Y6M4 whole entry, looked up, canonical isoform): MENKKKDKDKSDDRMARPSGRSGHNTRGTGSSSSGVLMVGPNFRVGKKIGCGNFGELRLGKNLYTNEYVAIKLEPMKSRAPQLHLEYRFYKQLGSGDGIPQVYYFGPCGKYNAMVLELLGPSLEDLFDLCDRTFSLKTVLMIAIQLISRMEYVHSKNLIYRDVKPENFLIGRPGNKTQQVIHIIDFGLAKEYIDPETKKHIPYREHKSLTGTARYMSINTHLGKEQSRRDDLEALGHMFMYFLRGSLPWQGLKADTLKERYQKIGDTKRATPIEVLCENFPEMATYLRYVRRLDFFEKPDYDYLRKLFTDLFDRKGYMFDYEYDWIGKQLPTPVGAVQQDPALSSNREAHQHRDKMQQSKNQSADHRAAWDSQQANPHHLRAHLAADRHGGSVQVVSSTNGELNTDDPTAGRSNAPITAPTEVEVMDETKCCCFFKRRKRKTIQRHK

Compound | inhibition
CC(C)(CO)CNC(=O)c1ccc2c(c1)/C(=N/Nc1ccc(S(N)(=O)=O)cc1)C(=O)N2 | 1.31%
COc1ccc(-c2cc(-c3c[nH]nc3-c3ccccn3)ccn2)cc1 | 3.68%
CC(=O)NCc1cccc(C#Cc2cncnc2Nc2ccc(OCc3cccc(F)c3)c(Cl)c2)c1 | -1.04%
COc1ccc(CNC(=O)c2ccc(-c3cc(-c4nnc(C)o4)ccc3C)cc2)cc1 | 0.01%
O=S(=O)(CCNCc1ccc(-c2ccc3ncnc(Nc4ccc(OCc5cccc(F)c5)c(Cl)c4)c3c2)o1)c1ccccc1 | 4.59%
Nc1nc(-c2cccc(Cl)c2)c(-c2ccc3ncccc3n2)s1 | 6.72%
CS(=O)(=O)CCNCc1ccc(-c2ccc3ncnc(Nc4ccc(OCc5ccccc5)c(C(F)(F)F)c4)c3c2)o1 | 3.19%
CCN(CC)S(=O)(=O)c1ccc(OC)c(Nc2ncc(-c3ccccc3)o2)c1 | -0.78%
CS(=O)(=O)CCNCc1coc(-c2ccc3ncnc(Nc4ccc(OCc5ccccc5)cc4)c3c2)c1 | 1.74%
CCN1CCC(CC(=O)Nc2n[nH]c3nnc(-c4cccc(F)c4F)cc23)CC1 | -0.19%
CN1CCC(n2cnc(-c3ccc(F)cc3)c2-c2ccnc(Nc3ccccc3)n2)CC1 | 12.4%
CCNC(=O)O[C@H]1CN[C@H](C#Cc2cc3ncnc(Nc4ccc(OCc5cccc(F)c5)c(Cl)c4)c3s2)C1 | 3.84%
Clc1ccc(-c2nn3ncccc3c2-c2ccnc(Nc3ccccc3)n2)cc1 | 1.6%
Cc1cccc2c1NC(=O)/C2=N\Nc1ccc(S(N)(=O)=O)cc1 | 0.83%
COc1cc(/C=N/Nc2ncnc3[nH]ncc23)ccc1O | 3.84%
COc1cccc(-n2ncc3c(N/N=C/c4ccc(F)cc4)ncnc32)c1 | 3.39%
COc1cc(N2CCN(C(C)C)CC2)ccc1Nc1nc(Nc2ccc(F)cc2C(N)=O)c2cc[nH]c2n1 | 14.7%

Biological target: Casein kinase I isoform gamma-3 (Homo sapiens) (UniProt Q9Y6M4)
Details: at 1 µM

Compound | inhibition
CCCN(CCS(C)(=O)=O)Cc1ccc(-c2ccc3ncnc(Nc4ccc(OCc5cccc(F)c5)c(Cl)c4)c3c2)o1 | 1.11%
CCn1c(-c2nonc2N)nc2c(C#CC(C)(C)O)ncc(OC3CCNCC3)c21 | 3.15%
CCn1c(-c2nonc2N)nc2c(C#CC(C)(C)O)nc(OC[C@H](N)c3ccccc3)cc21 | 4.23%
CC(=O)Nc1cccc(C#Cc2cncnc2Nc2ccc(OCc3cccc(F)c3)c(Cl)c2)c1 | 1.12%
Cc1ccc(O)cc1Nc1ccnc2cc(-c3ccccn3)ccc12 | 6.72%
CCn1c(-c2nonc2N)nc2cnc(Oc3cccc(NC(=O)c4ccc(N(C)C)cc4)c3)cc21 | 0.52%
NC(=O)c1sc(-n2cnc3ccc(C(F)(F)F)cc32)cc1OCc1ccccc1Br | 2.37%
CCc1nn2ncccc2c1-c1ccnc(NC2CC2)n1 | 0.68%
N#Cc1c(NC(=O)CN2CCOCC2)sc2c1CCCC2 | 6.07%
CN(C)CCOc1ccc(-c2nc(-c3ccncc3)c(-c3ccc4c(c3)CC/C4=N\O)[nH]2)cc1 | 3.59%
CCOc1ccc2c(-c3ccnc(Nc4cccc(C(F)(F)F)c4)n3)cnn2n1 | 1.86%
COc1cccc(-c2c[nH]c3c(N/N=C/c4ccncc4)ncnc23)c1 | 4.42%
c1cc(-c2cnn3nc(N4CCOCC4)ccc23)nc(NC2CC2)n1 | 8.91%
CNC(=O)c1cncc(/C=C/c2ccccc2Cl)c1 | -0.89%
c1ccc(-c2nc3n(c2-c2ccc4c(c2)OCO4)CCC3)nc1 | 4.18%
Fc1cccc(COc2ccc(Nc3ncnc4sc(-c5ccco5)cc34)cc2Cl)c1 | 3.97%
CC(C)(CO)CNC(=O)c1ccc2c(c1)/C(=N/Nc1ccc(S(N)(=O)=O)cc1)C(=O)N2 | 8.37%

Compound | inhibition
COc1ccc(-c2cc(-c3c[nH]nc3-c3ccccn3)ccn2)cc1 | 6.59%
CC(=O)NCc1cccc(C#Cc2cncnc2Nc2ccc(OCc3cccc(F)c3)c(Cl)c2)c1 | -0.37%
COc1ccc(CNC(=O)c2ccc(-c3cc(-c4nnc(C)o4)ccc3C)cc2)cc1 | 0.83%
O=S(=O)(CCNCc1ccc(-c2ccc3ncnc(Nc4ccc(OCc5cccc(F)c5)c(Cl)c4)c3c2)o1)c1ccccc1 | 5.14%
Nc1nc(-c2cccc(Cl)c2)c(-c2ccc3ncccc3n2)s1 | 24.7%
CS(=O)(=O)CCNCc1ccc(-c2ccc3ncnc(Nc4ccc(OCc5ccccc5)c(C(F)(F)F)c4)c3c2)o1 | 2.56%
CCN(CC)S(=O)(=O)c1ccc(OC)c(Nc2ncc(-c3ccccc3)o2)c1 | 1.34%
CS(=O)(=O)CCNCc1coc(-c2ccc3ncnc(Nc4ccc(OCc5ccccc5)cc4)c3c2)c1 | 1.31%
CCN1CCC(CC(=O)Nc2n[nH]c3nnc(-c4cccc(F)c4F)cc23)CC1 | 1.47%
CN1CCC(n2cnc(-c3ccc(F)cc3)c2-c2ccnc(Nc3ccccc3)n2)CC1 | 61.7%
CCNC(=O)O[C@H]1CN[C@H](C#Cc2cc3ncnc(Nc4ccc(OCc5cccc(F)c5)c(Cl)c4)c3s2)C1 | 0.57%
Clc1ccc(-c2nn3ncccc3c2-c2ccnc(Nc3ccccc3)n2)cc1 | 4.02%
Cc1cccc2c1NC(=O)/C2=N\Nc1ccc(S(N)(=O)=O)cc1 | 1.98%
COc1cc(/C=N/Nc2ncnc3[nH]ncc23)ccc1O | 20%
COc1cccc(-n2ncc3c(N/N=C/c4ccc(F)cc4)ncnc32)c1 | 3.4%
COc1cc(N2CCN(C(C)C)CC2)ccc1Nc1nc(Nc2ccc(F)cc2C(N)=O)c2cc[nH]c2n1 | 59%
